Assay results published in PubChem BioAssay (NCI).
About 79,000 compounds went through this panel and 15% of them were active in at least one assay; those are over-represented in the sample as a whole. Activity calls are given as the source filed them. Cut-off read from the data, not from the text of the source: active = growth inhibition above about 70%; inactive = the rest.

What was measured:
[1] = NCI Yeast Anticancer Drug Screen. Data for the rad50 strain (AID 155);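 note: 0% = growth of vehicle-only cultures of the same strain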; conditions: S. cerevisiae rad50 strain growth inhibition; at 50.0 µM; stronger effect = higher value
Procedure, shortened: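 Genetically altered yeast (DNA repair pathway); compound treatment; growth inhibition vs vehicle ctrl.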

[2] = NCI Yeast Anticancer Drug Screen. Data for the mec2-1 strain (AID 157); conditions: S. cerevisiae mec2-1 strain, at 50.0 µM, stronger effect = higher value
Procedure, shortened: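 Each compound was tested on mec2-1 yeast, a strain altered in DNA damage repair or cell cycle control. Growth inhibition is reported relative to vehicle.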

[3] = NCI Yeast Anticancer Drug Screen. Data for the sgs1 mgt1 strain (AID 161);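 note: 0% = growth of cultures given vehicle only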; conditions: S. cerevisiae sgs1 mgt1 strain, at 50.0 µM, stronger effect = higher value
Procedure, shortened: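 Read-out: growth inhibition vs vehicle controls. Cells: mutant yeast strain deficient in DNA damage repair.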

[4] = NCI Yeast Anticancer Drug Screen. Data for the cln2 rad14 strain (AID 165);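 note: 0% = growth equal to vehicle treated cultures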; conditions: S. cerevisiae cln2 rad14 strain, at 50.0 µM, stronger effect = higher value
Procedure, shortened: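 Test compounds were added to cln2 rad14 yeast cultures; inhibition of growth was then determined by comparison with vehicle treatment.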

[5] = NCI Yeast Anticancer Drug Screen. Data for the bub3 strain (AID 167); conditions: S. cerevisiae bub3 mutant strain, at 50.0 µM, stronger effect = higher value
Procedure, shortened: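 Yeast carrying a defined mutation is treated with each compound, and growth is compared with that of vehicle-exposed cells to give inhibition.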

[6] = NCI Yeast Anticancer Drug Screen. Data for the mlh1 rad18 strain (AID 175); conditions: S. cerevisiae mlh1 rad18 strain growth inhibition; at 50.0 µM; stronger effect = higher value
Procedure, shortened: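 Inhibition values reflect reduced growth of mutant yeast versus vehicle-treated controls following compound exposure; the mutations affect DNA damage repair.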

Measured: growth inhibition

COc1ccc(C2c3cc4c(cc3OC(C)(O)C2C)OCO4)c(OC)c1OC (centres undefined)
inactive: [1] 3.45% | [2] 5.7% | [3] -1.4% | [4] -9.25% | [5] -5.1% | [6] 18.9%

C[CH2][Ge]([CH2]C)[CH2]C.C[CH2][Ge]([Cl])[CH2]C
active: [1] 76.3% | [6] 74.5%
inactive: [2] 3.45% | [3] 52.9% | [4] -10.2% | [5] 41.8%

OCCCOC(c1ccccc1)(c1ccccc1)c1ccccc1
inactive: [1] -22.9% | [2] -29.4% | [3] -30.2% | [4] 1.55% | [5] -49.8% | [6] -12.9%

CC(C)c1nc2c([nH]1)c(=O)n(C)c(=O)n2C
inactive: [1] 30.2% | [2] 6.85% | [3] 26.4% | [4] 18% | [5] 2.8% | [6] 17.9%

O=C(OCN1C(=O)C2C3C=CC(C2C1=O)C1C2C(=O)N(COC(=O)C4CCCN4)C(=O)C2C31)C1CCCN1 (centres undefined)
inactive: [1] 5% | [2] -15.6% | [3] -36.6% | [4] 2.95% | [5] -42.8% | [6] -10.1%

COC1CC(NC(=O)c2ccccc2)C(O)C(C)O1 (centres undefined)
inactive: [1] 8.65% | [2] 18.3% | [3] 11.6% | [4] 10.6% | [5] 0.8% | [6] 8.5%

CCc1cc2c(c3c1CCCC3)CC1(Cc3ccc(C(=O)OC)cc3C1)C2 (centres undefined)
inactive: [1] 3.65% | [2] -11.7% | [3] -16.4% | [4] 10.3% | [5] 3.15% | [6] -12.4%

OCCSCCCCCSCCO
inactive: [1] -2.6% | [2] -7.7% | [3] -7.3% | [4] -2.15% | [5] -7.4% | [6] -15.3%

O=[N+]([O-])c1cc(F)cc(F)c1Nc1ccccc1
inactive: [1] 2.85% | [2] -11.4% | [3] 2.2% | [4] 3.1% | [5] 0.5% | [6] 17.6%

COC(=O)C1(CC(=O)c2ccc(F)cc2)NC(=S)NC(=O)C1C#N (centres undefined)
inactive: [1] 14.6% | [2] 2% | [3] -8.3% | [4] -13.1% | [5] -34% | [6] -1.7%

O=c1c2c([nH]c(=S)n1-c1ccccc1)NCCC2
inactive: [1] -13.8% | [2] -1.25% | [3] -11.6% | [4] 3.3% | [5] 9.55% | [6] 0.4%

CC1(C)CC(Nc2ccccc2)=CC(=Nc2ccccc2)S1
inactive: [1] -13.1% | [2] -11.2% | [3] -3.55% | [4] -25.2% | [5] -32.5% | [6] -14.2%

CC(C)c1ccc(C(O)C2CC2)cc1 (centres undefined)
inactive: [1] -14.3% | [2] -40.8% | [3] -15.2% | [4] 3.05% | [5] -19.6% | [6] -11.6%

CC(=O)Nc1ccc(/C=N/NC(N)=S)cc1
inactive: [1] 7.4% | [2] -7.35% | [3] 17% | [4] 12.4% | [5] 3.05% | [6] 13%

Cn1ncc2c(=S)[nH]c(=S)[nH]c21
inactive: [1] 19.4% | [2] -9.25% | [3] 2.5% | [4] 7.85% | [5] 2.3% | [6] 1.85%

CS(=O)(=O)Nc1ccc(C(=O)CCN2CCCCCC2)cc1
inactive: [1] -4.35% | [2] 8.9% | [3] -28.9% | [4] -6.6% | [5] -27.5% | [6] -23.1%

OC(CC(O)(C(F)(F)F)C(F)(F)F)c1cccs1 (centres undefined)
inactive: [1] -1.95% | [2] 13.6% | [3] 4.6% | [4] 51.5% | [5] -5.45% | [6] 12.9%

CC1(C)OC2C3COc4nc5c(N)ncnc5n4C(O3)C2O1 (centres undefined)
inactive: [1] -6% | [2] -5.2% | [3] -8.85% | [4] -5.05% | [5] -8.1% | [6] -9.9%

CCOC(CCCl)c1ccc(C)cc1 (centres undefined)
inactive: [1] -25.2% | [2] -42.2% | [3] -20.4% | [4] 20.1% | [5] -33.6% | [6] -20.5%

CC(=O)OCCn1c(C)nc2cc(Cl)c(Cl)cc21
inactive: [1] 33.1% | [2] 5.45% | [3] 16.3% | [4] 31.9% | [5] 23.7% | [6] 36.2%

O=C(NNC(=O)c1cccc(F)c1)c1cccc(F)c1
inactive: [1] -20.6% | [2] -8.1% | [3] -13.3% | [4] 18.9% | [5] -6.4% | [6] -1.75%

CCN(CC)CCn1[nH]c2c3ccc(=O)cc3sc3c(NCCN)ccc1c32
inactive: [1] 13.3% | [2] -3.35% | [3] -12.7% | [4] -5.55% | [5] 2.5% | [6] -2.4%

NCCCC(NC(=O)CCCCCCCCN=C(N)N)C(O)CCCCCCCCN=C(N)N (centres undefined)
inactive: [1] 20.9% | [2] 14.8% | [3] 4.55% | [4] -6.8% | [5] 22.3% | [6] 0.75%

CSc1nc(C=O)nc(SC)n1
inactive: [1] 1.25% | [2] -12% | [3] 9.1% | [4] -11.3% | [5] 3.45% | [6] -17.1%

O=C1CCCCCCCCCCOCCCCO1
inactive: [1] -2.4% | [2] 2.9% | [3] 14.8% | [4] 24.1% | [5] 27.7% | [6] -13.4%

O=C(CCCCc1ccccc1)NO
inactive: [1] 25.4% | [2] 18.8% | [3] 14.4% | [4] 15.8% | [5] -5.5% | [6] 33.5%

S=C(Cc1cccnc1)N1CCOCC1
inactive: [1] -7.85% | [2] 41.5% | [3] 8.2% | [4] -27.9% | [5] 5.15% | [6] 45.5%

C1C[O][Ge]2([O]1)[O]CC[O]2
inactive: [1] -24.9% | [2] -4.95% | [3] -16.2% | [4] 17.1% | [5] -13.2% | [6] -5.95%

O=C(Nc1ccc(F)c([N+](=O)[O-])c1)N(Cc1ccccc1)c1ccccc1
inactive: [1] 8.05% | [2] 1.05% | [3] 1.55% | [4] 5.95% | [5] 26.9% | [6] 16.9%

Oc1ccc2ccccc2c1C=Nc1ccc(SSc2ccc(N=Cc3c(O)ccc4ccccc34)cc2)cc1
inactive: [1] -6.6% | [2] -10.1% | [3] -19.6% | [4] -59.5% | [5] 0.9% | [6] -3.1%

CCN(CC)CCNC(=O)c1c(C)cc(C)cc1C
inactive: [1] -5.1% | [2] 0.2% | [3] -0.3% | [4] -53.2% | [5] -1.95% | [6] 10.8%

Nc1ccc(S(=O)(=O)Nc2cnc3c(Cl)cccc3n2)cc1
inactive: [1] -11% | [2] 4.2% | [3] 10.9% | [4] -39.5% | [5] 32.2% | [6] -0.6%

CCCC(O)c1ccccc1C (centres undefined)
inactive: [1] 17.6% | [2] 13.9% | [3] 1.4% | [4] -17.2% | [5] 4.6% | [6] 12.1%

NC(=O)Nc1ccc(S(=O)(=O)c2ccc(N)cc2)cc1
inactive: [1] 0.5% | [2] -5.2% | [3] 12.5% | [4] -5.35% | [5] 4% | [6] -15.7%

CC(N=Nc1ccccc1)/N=N/c1nn[nH]n1 (centres undefined)
inactive: [1] 23.8% | [2] -12.2% | [3] -11.6% | [4] -84% | [5] -22% | [6] -3.25%

O=C(CI)Nc1ccc(Cl)c(Cl)c1
active: [1] 99.7% | [2] 99.3% | [3] 99.8% | [4] 99.6% | [5] 99.8% | [6] 99.7%

CCOC(=O)c1c[nH]c(=S)[nH]c1=O
inactive: [1] 9.25% | [2] -8.4% | [3] 18.7% | [4] -15.1% | [5] -1.2% | [6] -10.8%

Cc1ccc2nc(-c3ccc(-c4nc5ccc(C)cc5o4)c(O)c3)oc2c1
inactive: [1] -36.3% | [2] -14.4% | [3] -27.1% | [4] 2.95% | [5] -17.2% | [6] -24.8%

COC1=CC(=C(\C#N)c2ccc(Cl)cc2)/C=CC/1=N/O
inactive: [1] 20.1% | [2] 11.6% | [3] 3.85% | [4] -7.25% | [5] 5.75% | [6] 21.9%
